Screening results from PubChem BioAssay.
A selection: hits, their analogues and other compounds. The true share with any hit is near 3.2%.
USP2a inh = qHTS Assay for Inhibitors of Ubiquitin-specific Protease USP2a Using CHOP2 as the Reporter | Ubiquitin carboxyl-terminal hydrolase 2 (Homo sapiens), O75604 | USP2 core, Ub-CHOP2 coupled fluorogenic reporter, 485/531 | Potency, µM (highest dose often 38.3 µM), for inactives: top-dose activity change, negative = inhibition, actives largely listed as inhibitors | hit rate 0.01% among 330,000 | AID 463254, 2010;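 note: potency is the fitted concentration of half-maximal effect; plate controls were DMSO wells for no effect and full inhibition by NEM control for full effect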
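Cell-free coupled assay: 10nM USP2 core preincubated 30min RT with compound in Tris-HCl pH 8.0/CaCl2/CHAPS buffer, then 25nM Ub-CHOP2 and 25nM reporter substrate; fluorescence (Ex 485/Em 531) read after 60min RT, normalized to NEM inhibition, concentration-response curves fitted.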
PLK1 PBD block = qHTS for Inhibitors of PLK1-PDB (polo-like kinase 1 - polo-box domain): Primary Screen. Serine/threonine-protein kinase PLK1 (Homo sapiens), P53350. Potency, µM, for the others: max response, negative = inhibition, most hits filed as inhibitors. hit rate 2.8% among 360,000. AID 720504, 2013. Plk1 PBD binding of FITC phosphopeptide, fluorescence polarization; note: potency is the fitted concentration of half-maximal effect; series mostly up to about 57 µM; nearly all actives have a fitted effect of over 65% in size
VDR inhibitor = Inhibitors of the vitamin D receptor (VDR): qHTS; Vitamin D3 receptor (Homo sapiens), P11473; VDR-SRC2-3 peptide fluorescence polarization, 2 h; Potency, µM, without a hit: max response, negative = inhibition, hits mostly inhibitors; hit rate 0.93% among 400,000; AID 504847, 2011; note: potency is the fitted concentration of half-maximal effect
Target sequence (P11473 whole entry, looked up): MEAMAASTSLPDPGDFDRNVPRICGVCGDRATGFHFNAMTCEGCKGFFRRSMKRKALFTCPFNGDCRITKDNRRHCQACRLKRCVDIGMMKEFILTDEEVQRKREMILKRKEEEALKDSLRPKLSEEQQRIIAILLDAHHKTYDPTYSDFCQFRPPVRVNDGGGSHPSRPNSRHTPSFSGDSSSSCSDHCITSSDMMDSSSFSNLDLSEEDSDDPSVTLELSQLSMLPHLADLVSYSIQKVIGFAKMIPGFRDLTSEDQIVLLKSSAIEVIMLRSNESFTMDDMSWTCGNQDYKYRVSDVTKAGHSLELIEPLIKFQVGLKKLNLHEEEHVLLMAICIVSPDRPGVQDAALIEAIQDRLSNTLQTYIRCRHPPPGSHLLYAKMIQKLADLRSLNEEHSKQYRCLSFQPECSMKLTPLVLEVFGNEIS
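Measured by FP: displacement of SRC2-3 coactivator peptide from VDR by library compounds, following a two-hour ambient incubation.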
USP1 inh = Inhibitors of USP1/UAF1: Primary Screen; Ubiquitin carboxyl-terminal hydrolase 1 (Homo sapiens), O94782; recombinant USP1/UAF1, Ub-Rhodamine cleavage fluorescence; Potency, µM (highest dose often 57.1 µM), without a hit: top-dose activity change, negative = inhibition, actives largely listed as inhibitors; hit rate 0.23% among 390,000; AID 743255, 2014; note: potency is the fitted concentration of half-maximal effect; nearly all actives have a fitted effect of over 60% in size
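USP1/UAF1 complex (1 nM) preincubated 15 min at room temperature with compound, then Ub-Rho substrate (150 nM final) added. Kinetic fluorescence at 480/540 nm over 6 reads at 60 s intervals; 50 mM HEPES pH 7.8, 0.5 mM EDTA, 0.1 mg/ml BSA, 1 mM TCEP, 0.01% Tween-20.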
GALK inh = qHTS Assay for Inhibitors of Human Galactokinase (GALK). hit rate 0.007% among 270,000. AID 1868, 2009. Potency, µM (top dose mostly 57.5 µM), without a hit: top-dose activity change, negative = inhibition, actives largely listed as inhibitors. Purified GALK, Kinase-Glo residual ATP luminescence. P51570; note: potency is the fitted concentration of half-maximal effect
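Luminescence from leftover ATP (Ultra-Glo luciferase/luciferin) served as read-out after a 1 h room-temperature reaction of 5 nM GALK with 35 uM ATP and 100 uM galactose.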
Coupling enz = qHTS Assay for Inhibitors of Fructose-1,6-bisphosphate Aldolase from Giardia Lamblia: Coupling assay counterscreen; coupling enzyme system counterscreen, AmpLite Red fluorescence; activity change, negative = inhibition, % at 58.2 µM, hits read low; hit rate 0.67% among 290,000; in the data active = activity change below about -30%
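Counterscreen of the coupled detection system alone, without aldolase: glyceraldehyde-3-phosphate coupling enzymes plus AmpLite Red readout. Compounds at 57.5 uM final, 10 min RT preincubation, 20 min RT reaction, fluorescence 525/598 nm.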
* marks the source's active call; other numbers are inactive results; u = inconclusive; x = no result shown. Unless noted, calls come from the whole dose curve; as a rule, active = well fitted curve in the direction sought with a large enough effect; inconclusive = small, poorly fitted or top-dose-only effect, or another doubt; inactive = no such curve, though single readings can be large; an effect the other way counts as inactive or inconclusive. Unless noted, % is set by controls: 0 for no effect and ±100 for the full control effect.

SMILES	USP2a inh	PLK1 PBD block	VDR inhibitor	USP1 inh	GALK inh	Coupling enz
O=C(CCC1CCCN(C(=O)c2cncs2)C1)NCc1ccc(F)c(F)c1 (stereo unspecified)	3.3%	29.9µM*	u	-19.1%	14.5%	0.2
FC(F)Oc1ccc(/C=N/NC(=S)Nc2cc(C(F)(F)F)ccc2Cl)cc1	4.7%	6.3%	-13.4%	-15.3%	3.0%	1.9
Cc1ccc(S(=O)(=O)N/N=C2/CCCCC2C2CCCCC2)cc1[N+](=O)[O-] (stereo unspecified)	2.7%	23.8µM*	u	-10.6%	-3.3%	11.6
CCN(Cc1cc2cccc(C)c2[nH]c1=O)C(=O)c1ccccc1OC	-0.5%	-7.4%	16.5%	-1.0%	5.1%	-0.5
Cc1ccccc1OCC(=O)NN1Cc2ccccc2C1=N	5.4%	26.7µM*	-11.0%	-19.3%	1.7%	-1.3
CCCN(CCC)C1CC(=O)N(Cc2ccccc2)C1=O (stereo unspecified)	2.8%	-13.6%	-1.6%	0.8%	3.8%	1.9
COC(=O)c1ccccc1Sc1c(/C=N/OC(=O)c2ccccc2)c(C(F)(F)F)nn1C	4.4%	-1.0%	-4.2%	-22.1%	-4.8%	-1.2
Cc1ccc(S(=O)(=O)N2c3cc(C)ccc3OCC2C(C)(C)C)cc1 (stereo unspecified)	-0.9%	-3.4%	1.1%	-16.6%	-0.9%	-0.8
O=[N+]([O-])c1ccccc1COc1ccc(Cl)c2cccnc12	1.6%	23.8µM*	-19.8%	-20.6%	0.1%	0.7
CCOC(=O)N1CCN(C(=O)c2cc(OC)c(OC)c(OC)c2)CC1	-1.4%	3.2%	-8.6%	-17.6%	-2.8%	1.1
COc1cc([N+](=O)[O-])ccc1N=Nc1c(N)[nH]n(-c2ccccc2)c1=O	6.0%	29.9µM*	-19.0%	-6.3%	3.6%	-5.9
Nc1nnnn1/N=C/c1ccccc1C(F)(F)F	2.5%	3.36µM*	-13.4%	-11.3%	0.0%	2.1
CCOc1ccc(N/C=C/C(=O)c2ccc(OC)c(OC)c2)cc1	-1.6%	8.8%	6.7%	-1.5%	-0.6%	-1.4
CN(CC(=O)Nc1cccc(F)c1)C(=O)CNS(=O)(=O)c1ccc(N(C)C)c([N+](=O)[O-])c1	-0.4%	15µM*	u	-8.9%	x	x
O=S(=O)(c1cccc2nsnc12)N1CCN(c2ccccc2F)CC1	3.3%	23.8µM*	0.7%	-7.7%	4.4%	0.8
Cc1ccc(S(=O)(=O)ON2C(=O)c3ccccc3C2=O)c(C)c1	1.3%	7.52µM*	17.8µM*	-21.0%	0.1%	-4.4
O=C(O)C(S)[C@@H](S)C(=O)O (stereo partly specified)	x	x	3.98µM*	x	x	0.4
Cc1cc(C)cc(N2CC(O)Cn3c2nc2c3c(=O)[nH]c(=O)n2C)c1 (stereo unspecified)	5.6%	-8.4%	-5.3%	-13.8%	-4.6%	2.5
Cc1c(NC(=O)COC(=O)CCC(=O)c2ccc(Cl)cc2)c(=O)n(-c2ccccc2)n1C	1.3%	16.8µM*	u	-20.7%	11.3%	4.0
Cc1cc(C)c2nc(-c3ccccn3)cc(C(=O)NCCc3ccc(S(N)(=O)=O)cc3)c2c1	3.3%	29.9µM*	16.5%	-20.7%	-1.0%	0.3
Oc1ccc2ccccc2c1C=Nc1ccccc1Br	-0.5%	-23.5%	5.9%	-15.0%	6.9%	-4.0
CCN(CC)C(=O)C1CCCN(c2ccc([N+](=O)[O-])cc2)C1 (stereo unspecified)	-2.7%	-9.1%	2.9%	-12.5%	6.8%	-2.3
O=C(c1ccc2c(c1)N(Cc1ccccc1Cl)C(=O)c1ccccc1S2)N1CCCC1	x	x	0.8%	-32.9%	x	x
CC(=O)OCC1=C(C(=O)O)N2C(=O)C(NC(=O)CCn3nc(C)c(Cl)c3C)C2SC1 (stereo unspecified)	2.4%	-8.2%	-12.7%	-12.9%	-1.3%	-0.8
Cc1ccc(-n2c(SCC(=O)Nc3ccc4c5c(cccc35)CC4)nc(O)c(C)c2=O)cc1	-0.2%	-9.4%	11.6%	-19.9%	-7.3%	11.2
Cc1nc2ccccc2n2c(O)c(CC(=O)O)cc12	20.3%	23.8µM*	-6.3%	u	0.3%	8.9
CS(=O)(=O)N1CCN(c2ccccc2NC(=O)c2cccs2)CC1	0.3%	-6.4%	-3.8%	-9.8%	-2.6%	6.0
